Bioassay records as filed in PubChem.
Most compounds without a hit are left out; they make up all but 4.1% or so of the library.
hcDAF-12 act: activates DAF-12 receptor from parasite H. contortus. HEK293 hcDAF-12 lit1-tk-luc reporter, luminescence; 0% DMSO, 100% Δ7-dafachronic acid. activation, % at 6.8 µM. 1.4% of 370,000 active;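 active = activation above the mean of all tested compounds plus 3 SD, cut at about 5.5% in these data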
ssDAF-12 act: activates DAF-12 receptor from parasite S. stercoralis; HEK293 ssDAF-12/GRIP1 lit1-tk-luc reporter, luminescence; % of 3 µM dafachronic acid response; activation, % at 6.8 µM; 1% of 370,000 active; AID 652126;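 active = activation above the mean over all tested compounds plus 3 SD, cut at about 0.9% in these data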
DAX1 inh-1: DAX1 (NR0B1) inhibition, primary screen; HEK293T StAR-luciferase reporter, SF-1/DAX-1 repression relief; inhibition, % at 6.8 µM; AID 652010; 1.1% of 370,000 active;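 active = inhibition above the mean over all tested compounds plus 3 SD, cut at about 3.6% in these data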;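 note: higher inhibition means more luminescence from relief of DAX-1 repression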
DAX1 inh-2: inhibitors of human orphan nuclear receptor DAX1 (NR0B1). P51843. HEK293 Gal4-DAX1 luciferase reporter, luminescence. inhibition, % at 6.75 µM. 0.99% of 340,000 active;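 active = inhibition above the mean over all tested compounds plus 3 SD, cut at about 4.2% in these data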;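 note: inhibition shows as a rise in luminescence from relieved DAX1 repression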
Target sequence (P51843 207-470 limits assumed): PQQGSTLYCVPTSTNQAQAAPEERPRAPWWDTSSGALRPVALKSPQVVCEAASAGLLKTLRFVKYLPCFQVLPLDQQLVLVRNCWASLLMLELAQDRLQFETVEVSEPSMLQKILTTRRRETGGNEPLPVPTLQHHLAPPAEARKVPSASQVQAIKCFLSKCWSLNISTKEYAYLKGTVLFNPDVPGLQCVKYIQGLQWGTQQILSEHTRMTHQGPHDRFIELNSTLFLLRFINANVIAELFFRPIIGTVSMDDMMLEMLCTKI
hgDAF12 agonist: activates the H. glycines DAF-12 receptor ligand-binding domain; HEK293 GAL4-hgDAF12 UAS-luciferase reporter, agonist luminescence; normalized to butyrate control; 1.8% of 370,000 active; activation, % at 6.8 µM; AID 687014;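 active = activation above a cutoff set at the mean of all screened compounds plus 3 SD, cut at about 10% in these data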
A number is an active result; n = inactive; x = no result given; ! = repeats disagree.

SMILES | hcDAF-12 act | ssDAF-12 act | DAX1 inh-1 | DAX1 inh-2 | hgDAF12 agonist
CCOC(=O)N/N=C(\C)c1ccc(-n2cnnn2)cc1 | n | n | n | n | 12.8
Cc1cc2nc(-c3ccc(F)cc3)c(CC3CCCCC3)n2c(C)c1Br | n | 1.0 | n | x | n
Cc1cc(/C=C(\C#N)C(=O)NCc2cccs2)c(C)n1-c1ccccc1F | n | 1.1 | n | n | n
O=C(CSc1ncn(-c2ccccc2)n1)NCc1ccccc1 | n | n | n | n | n
CCOC(=O)c1cc2cc3ccccc3cc2[nH]1 | n | 1.0 | n | n | n
c1ccc(NC(c2ccccc2)c2ccncc2)cc1 (centres undefined) | n | 1.4 | n | n | n
O=C(c1cc(COc2ccc(F)cc2F)on1)N1CCSCC1 | n | n | n | n | 12
CCn1c(SCC(=O)c2ccccc2)nc2ccccc2c1=O | n | n | n | n | n
CC(=O)Nc1ccc(N2CCCCC2)cc1 | n | n | n | n | n
COc1ccc(C2=Cc3ccc(OC(C)=O)cc3OC2)cc1 | n | n | n | 5.5 | n
C/[N+]([O-])=C/c1c(OCc2ccc(Cl)cc2Cl)ccc2ccccc12 | 6.0 | n | n | n | n
O=C(NC1CCCCC1)c1ccc2c(c1)S(=O)(=O)c1ccccc1C2=O | n | n | n | 5.0 | n
O=C(NCc1ccccc1)C(c1ccc(-c2ccccc2)cc1)n1c(=O)c(-c2cc3ccccc3[nH]2)nc2ccccc21 (centres undefined) | n | 1.6 | n | x | n
CC(=O)c1cccc(OCc2cc(C(=O)N3C[C@@H](C)O[C@@H](C)C3)no2)c1 | n | n | 4.2 | n | n
O=C(Nc1ccccn1)c1cccc(S(=O)(=O)N2CCCc3ccccc32)c1 | n | n | n | n | n
O=C1CCN(C(=O)c2ccc(Cl)cc2)N1 | n | n | n | n | n
COc1ccc2oc(=O)c(C(=O)NC(C)c3ccccc3)cc2c1 (centres undefined) | n | n | n | n | n
c1ccc(Cc2nc3ccccc3s2)cc1 | 5.8 | n | n | n | n
O=C(NC1CCCCCC1)C1CCN(S(=O)(=O)c2cccc3cccnc23)CC1 | n | n | n | 6.1 | n
CN1CCN(CC(O)COc2ccccc2)CC1 (centres undefined) | n | n | n | n | 13
COc1ccc(OCC(=O)NCC(c2cccs2)N2CCOCC2)cc1 (centres undefined) | n | n | n | n | n
Cc1cc(N/N=C/c2ccncc2)nc2ccccc12 | n | n | 3.9 | n | n
N/C(=N\OC(=O)c1ccc2c(c1)OCO2)c1ccncc1 | n | n | n | 5.1 | n
Cc1ccc(S(=O)(=O)NC2=C(N3CCN(Cc4ccccc4)CC3)C(=O)c3ccccc3C2=O)cc1 | n | n | n | 5.3 | n
CC(=O)Nc1ccc(S(=O)(=O)NCC2CCCO2)cc1 (centres undefined) | n | n | n | 5.1 | n
SMILES | hcDAF-12 act | ssDAF-12 act | DAX1 inh-1 | DAX1 inh-2 | hgDAF12 agonist
COC(=O)c1ccc2nc(-c3ccc(Cl)cc3)c(Cc3ccccc3OC)n2c1 | n | n | n | x | n
COc1ccc(-c2cc3ccccc3[nH]2)cc1 | 5.6 | n | n | n | n
COc1ccc(S[C@]2(C(=O)N(C)C)CC(=O)N(C(=O)C3CC3)[C@@H]2c2ccc(OC)cc2)cc1 | n | n | n | x | n
CN(CCc1ccccn1)c1ccccc1 | 6.2 | n | n | n | 12.0
Cc1ccc(C(=O)NCC(c2ccco2)N2CCCCC2)s1 (centres undefined) | n | n | n | n | n
N#CC(C#N)=C1SC(=Nc2ccccc2)C(=Nc2ccccc2)N1c1ccccc1 | n | n | 4.5 | n | n
Clc1cccc(N=NN2CCOCC2)c1Cl | n | 1.7 | n | n | n
O=C1c2ccccc2C(=O)N1CC(O)CN1CCOCC1 (centres undefined) | n | 3.9 | n | n | n
COC(=O)CC1(c2ccc(OC)cc2)C(=O)c2ccccc2C1=O | n | n | n | 7.1 | n
C=CCNC(=O)CCC(=O)NNc1nc2ccccc2c2nc(-c3ccccc3)nn12 | n | n | n | n | n
COc1ccc(C2C=C(c3ccc(C)cc3)Nc3ncnn32)cc1 (centres undefined) | n | n | n | n | 11
O=C(Nc1ccc(Cl)cc1)c1ccc2sc([C@@H]3O[C@H](CO)[C@@H](O)[C@H]3O)nc2c1 | n | n | n | x | 11
CC(C)(C)OC(=O)N/N=C\c1ccc(OC(=O)c2ccco2)cc1 | 6.2 | n | n | n | 11.3
Cc1ccc2cc(C#N)c(N3CCN(C(=O)c4cccs4)CC3)nc2c1 | 6.5 | n | n | n | n
O=C(NNC(=S)NC(=O)c1ccccc1)c1ccc(O)cc1 | n | n | n | n | n
CC(NCc1ccco1)C(=O)N1CCN(Cc2ccccc2F)CC1 (centres undefined) | n | n | n | x | n
CS(=O)(=O)NN1C(=O)c2ccccc2NC1c1c[nH]c2ccccc12 (centres undefined) | 6.2 | n | n | n | n
C=CCOC(=O)N[C@H](c1ccccc1)[C@H](C)/C=C/CC(=O)OC | n | n | n | x | n
Cn1c(NCCN2CCCC2)nc2cc(-c3ccccc3)sc2c1=O | n | n | n | x | n
CCOC(=O)NN1C(=O)c2ccccc2NC1c1ccc(OC)c(OC)c1 (centres undefined) | n | n | n | 4.6 | n
COc1ccccc1NC(=O)N(C)C[C@H]1Oc2ncc(Br)cc2C(=O)N([C@H](C)CO)C[C@H]1C | n | 1.1 | n | 4.7 | n
C=CCN1[C@H](Cc2ccccc2)COc2cccc(N3CCSCC3)c2S1(=O)=O | n | n | n | x | n
Cc1cc(NC(=O)Cn2cc([N+](=O)[O-])cn2)no1 | n | n | n | 4.7 | n
CN1CCN(C(=O)/C=C/c2ccc3c(c2)OCO3)CC1 | n | n | n | n | n
CC1CCCCN1Cc1c(O)ccc2c(=O)c(-c3ccc(Cl)cc3)coc12 (centres undefined) | 5.8 | n | n | n | n
SMILES | hcDAF-12 act | ssDAF-12 act | DAX1 inh-1 | DAX1 inh-2 | hgDAF12 agonist
Cc1ccc(-n2c(SCC(=O)Nc3ccc4cn[nH]c4c3)nnc2-c2ccccc2)cc1 | n | n | n | x | n
COC(=O)C[C@@H]1CC[C@H]2[C@@H](COc3ccc(NC(=O)c4cc(C)on4)cc3C(=O)N2C)O1 | n | n | n | x | n
Cc1ccc(Sc2ccc(CN3CCCC3)cc2[N+](=O)[O-])cc1 | n | n | n | n | n
C[C@H]1CN(C(=O)OC(C)(C)C)CCN1c1ccc(N2CCS(=O)(=O)CC2)c(C#N)c1 | n | n | n | x | n
COc1cccc(NC(=O)c2c(F)cccc2F)c1 | n | n | n | n | n
O=[N+]([O-])c1cccc(-c2cnc3ccccc3n2)c1 | n | 1.0 | n | n | n
CCN(CC)CCn1c2ccccc2c2nc3ccccc3nc21 | 6.1 | n | n | n | n
O=C(CCc1ccccc1-c1ccccc1CCNC(=O)c1ccc(F)c(F)c1)NCc1ccccc1 | n | n | n | x | n
C#CCn1c2ccccc2c(=O)n1C(C)CBr (centres undefined) | n | 1.1 | n | x | n
CC(C)C(=O)Nc1cccc(NC(=S)NC(=O)c2cccs2)c1 | n | n | 4.1 | n | n
